Sm TGR inh: qHTS Assay for the Inhibitors of Schistosoma Mansoni Peroxiredoxins | purified TGR, DTNB reduction, TNB absorbance 405 nm | 360,000 tested, 3% active | AID 485364, 2010 | Potency, µM (titrated, usually from 114 µM), actives largely listed as inhibitors; also: nearly all actives have a fitted effect of over 60% in size
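First, TGR (20 nM dispensed) and NADPH were mixed with compound. Second, a 15 min room-temperature incubation followed. Third, further NADPH and then DTNB were added to start the reaction. Finally, TNB absorbance was monitored kinetically.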
Shiga inhibitor: A qHTS for Small Molecule Inhibitors of Shiga Toxin; Vero cells, Shiga toxin protein synthesis inhibition reporter; inhibition, % at 38.7 µM; 290,000 tested, 9.2% active; in the data active = inhibition mostly above about 28%, no sharp cut-off; inactive = mostly below about 43%
NS1 inh: qHTS Assay for Inhibitors of Influenza NS1 Protein Function; Potency, µM (top dose mostly 46.1 µM); 270,000 tested, 0.4% active; AID 2326, 2010; calls by dose curve; also: actives are rising curves; nearly all actives have a fitted effect of over 50% in size
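Read-out: OD600 growth recovery of NS1-expressing budding yeast. Cells grown overnight at 30C in -URA glucose medium, washed, resuspended and diluted 1:100 in 2% galactose assay medium, pH 6.0. Same strain lacking NS1 served as positive control.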
Pf growth 48h: Primary qHTS for delayed death inhibitors of the malarial parasite plastid, 48 hour incubation | P. falciparum luciferase growth in erythrocytes, 48 h | Potency, µM (top dose mostly 28.7 µM), most hits filed as inhibitors | 310,000 tested, 5.9% active | AID 504832, 2011
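Luciferase-expressing parasites in RBCs, 2% Hct / 0.1% parasitemia final; RPMI 1640 + 0.5% Albumax; 37 C, 5% CO2, one generation; luminescence read-out, lower signal = inhibition.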
Pf growth 96h: Primary qHTS for delayed death inhibitors of the malarial parasite plastid, 96 hour incubation. Potency, µM (titrated, usually from 28.7 µM), usual class: inhibitors. AID 504834, 2011. P. falciparum luciferase reporter growth, 96 h. 320,000 tested, 6.9% active
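Cell-based qHTS: luciferase-tagged P. falciparum in erythrocytes (2% hematocrit, 0.05% parasitemia final) incubated with compounds for 96 hours, 37 C, 5% CO2; luciferase detection reagent then added and luminescence measured.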
Cycloheximide cs: Cycloheximide Counterscreen for Small Molecule Inhibitors of Shiga Toxin; cell reporter, cycloheximide protein synthesis inhibition counterscreen; max response, %; 300,000 tested, 12% active; in the data active = max response mostly above about 13%, no sharp cut-off; inactive = mostly below about 14%; also: read at 38.3 µM for the half of the compounds with a filed dose
Numbers stand for hits; [ ] = another dose, or the depositor's remark. A selection: hits, their analogues and other compounds. The true share with any hit is near 21%. Unless noted, calls follow the shape of the dose curve; as a rule, active = well fitted curve in the direction sought with a large enough effect; inconclusive = small, poorly fitted or top-dose-only effect, or another doubt; inactive = no such curve, though single readings can be large; an effect the other way counts as inactive or inconclusive.

How did CCCCCC(=O)NNC1CC(=O)N(c2cccc(OCC)c2)C1=O (stereo unspecified) do in these assays?
Sm TGR inh: 32µM; Shiga inhibitor: inactive; NS1 inh: inactive; Pf growth 48h: inactive; Pf growth 96h: inconclusive; Cycloheximide cs: inactive

How did CC(C)(C)c1ccc(-c2nc3cc(NC(=O)c4cccc(Br)c4)ccc3o2)cc1 do in these assays?
Sm TGR inh: inactive

What do the screens show for `COC(c1ccccc1)c1nnc(CCC(=O)N(C)C(C2CC2)C2CC2)o1` (stereo unspecified)?
Sm TGR inh: inactive; Shiga inhibitor: 84; NS1 inh: inactive; Pf growth 48h: inactive; Pf growth 96h: inactive; Cycloheximide cs: 50

Results for Fc1ccc(/C=N/NC(=S)Nc2cccnc2)cc1F ?
Sm TGR inh: inactive; Shiga inhibitor: inactive; Pf growth 48h: inactive; Pf growth 96h: inactive; Cycloheximide cs: inactive

Results for Cc1ccc(OCc2nc(-c3ccccn3)no2)cc1 ?
Sm TGR inh: inactive; Shiga inhibitor: inactive; NS1 inh: inactive; Pf growth 96h: inactive; Cycloheximide cs: 29.2

How did CN1C(=O)C[C@H](C(=O)O)[C@@H]1c1cccnc1 do in these assays?
Shiga inhibitor: inactive; Cycloheximide cs: inactive

How did CCOc1ccccc1NC(=O)Cn1c(=O)n(Cc2ccccc2)c(=O)c2c(C)c(C)sc21 do in these assays?
Sm TGR inh: inactive

How did O=C(/C=C\c1ccco1)Oc1cccc2cccnc12 do in these assays?
Sm TGR inh: inconclusive; Shiga inhibitor: inactive; Pf growth 48h: inconclusive; Pf growth 96h: inactive; Cycloheximide cs: 23

How did Cc1cc(-c2ccccc2)nc(N2CCC(C(=O)NCc3ccccc3Cl)CC2)n1 do in these assays?
Sm TGR inh: inactive; Shiga inhibitor: 54.4; NS1 inh: inactive; Pf growth 48h: inactive; Pf growth 96h: inactive; Cycloheximide cs: 26.6

How did Cc1ccc(N(CC(=O)NCc2ccc(F)cc2)S(=O)(=O)c2cccs2)cc1 do in these assays?
Sm TGR inh: inactive; Shiga inhibitor: inactive; NS1 inh: inactive; Pf growth 96h: 4.65µM; Cycloheximide cs: inactive

Results for COc1ccc(OC)c(NC(=O)CN(Cc2ccc(F)cc2)C2CCCCC2)c1 ?
Sm TGR inh: inactive; Shiga inhibitor: inactive; NS1 inh: inactive; Pf growth 48h: 4.7µM; Pf growth 96h: inconclusive; Cycloheximide cs: inactive

Results for CC1(C)CC(=O)C2=C(C1)O[C@@]1(CCCCN3C(=O)c4ccccc4C3=O)Cc3cc(C#N)ccc3C2O1 ?
Sm TGR inh: inconclusive; Shiga inhibitor: inactive; NS1 inh: inactive; Pf growth 48h: 1.51µM; Pf growth 96h: inactive[5.75 µM]; Cycloheximide cs: inactive

What do the screens show for `COC(=O)c1cccc(S(=O)(=O)N(Cc2ccco2)Cc2cc3cc(OC)ccc3[nH]c2=O)c1`?
Sm TGR inh: 28µM; Shiga inhibitor: inactive; NS1 inh: inactive; Pf growth 96h: inactive; Cycloheximide cs: inactive

How did NS(=O)(=O)c1cccc(NC(=O)CCCNC(=O)c2ccc(Cl)cc2)c1 do in these assays?
Sm TGR inh: inactive; Shiga inhibitor: inactive; NS1 inh: inactive; Pf growth 48h: inactive; Pf growth 96h: inactive; Cycloheximide cs: inactive

What do the screens show for `COc1ccc(CNC(=O)C2=C(C)C(=O)OC23CCCCC3)cc1OC`?
Sm TGR inh: inactive

How did CC(C(=O)Nc1cccnc1)c1ccc([N+](=O)[O-])cc1 (stereo unspecified) do in these assays?
Sm TGR inh: inactive; Shiga inhibitor: inactive; Pf growth 48h: inconclusive; Pf growth 96h: inactive; Cycloheximide cs: inactive

Results for Cc1nn(CC(=O)Nc2cc(S(=O)(=O)N(C)C)ccc2Cl)c(C)c1[N+](=O)[O-] ?
Sm TGR inh: inactive; Shiga inhibitor: inactive; NS1 inh: inactive; Pf growth 48h: inactive; Pf growth 96h: inconclusive; Cycloheximide cs: inactive

How did CN(C)CCN(C(=O)c1ccc(Br)s1)c1nc2cc3c(cc2s1)OCCO3 do in these assays?
Sm TGR inh: inactive; Shiga inhibitor: 68; Pf growth 48h: inactive; Pf growth 96h: inactive; Cycloheximide cs: 44

What do the screens show for `Fc1ccccc1/C=C/c1ccc2ccccc2n1`?
Sm TGR inh: inactive; Shiga inhibitor: 72.0; NS1 inh: inactive; Pf growth 48h: inactive; Pf growth 96h: inconclusive; Cycloheximide cs: inactive

How did Cc1ccc(NC(=O)N(C)C)cc1Cl do in these assays?
Shiga inhibitor: inactive; Cycloheximide cs: 11

Bioassay records: PubChem, National Center for Advancing Translational Sciences (NCATS)
